Source: paper PMC7862700, “An all-to-all approach to the identification of sequence-specific readers for epigenetic DNA modifications on cytosine”

How the values were obtained:
Assay in all cases: DAPPL (digital affinity profiling via proximity ligation, sequencing); 10 mM Tris-HCl pH 7.5, 50 mM NaCl, 1 mM DTT, 4% glycerol, room temperature, 30 min; GST-TFs on glutathione beads, 16-mer random dsDNA library, 0.1% formaldehyde crosslink after washing; high values mean tight binding
Conditions in all cases: protein: recombinant; tags: N-terminal GST; dsDNA, one strand shown
ERF = biological target: T1, ERF (Homo sapiens, UniProt P50548 1-548)
T1 sequence: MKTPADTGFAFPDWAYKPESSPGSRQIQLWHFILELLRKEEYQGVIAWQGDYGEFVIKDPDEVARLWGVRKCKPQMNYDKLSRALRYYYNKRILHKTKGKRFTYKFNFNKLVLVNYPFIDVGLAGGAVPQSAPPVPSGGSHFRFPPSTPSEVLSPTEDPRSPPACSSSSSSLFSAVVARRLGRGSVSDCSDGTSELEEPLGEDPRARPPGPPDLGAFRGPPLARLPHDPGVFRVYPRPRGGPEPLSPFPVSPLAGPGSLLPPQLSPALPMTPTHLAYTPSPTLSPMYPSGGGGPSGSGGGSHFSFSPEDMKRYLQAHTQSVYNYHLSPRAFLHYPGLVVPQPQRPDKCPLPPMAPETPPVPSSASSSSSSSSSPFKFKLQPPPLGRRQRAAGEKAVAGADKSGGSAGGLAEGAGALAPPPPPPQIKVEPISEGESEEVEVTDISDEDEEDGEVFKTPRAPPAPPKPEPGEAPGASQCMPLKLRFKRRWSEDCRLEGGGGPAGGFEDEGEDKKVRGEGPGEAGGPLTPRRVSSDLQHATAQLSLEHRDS
Method in brief: (§1)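 Binding signal is defined as a hexamer's read frequency for one factor over its frequency for the tag-only sample. To obtain reads, GST-fused human transcription factors were expressed in yeast, captured on glutathione beads, barcoded with DNA and pooled with that sample. Pools met 200 nmole of a 16-mer random double-stranded DNA library in Tris/NaCl/DTT/glycerol buffer for 30 min at room temperature before washing, 0.1% formaldehyde crosslinking, proximity ligation (BsaI/T4 ligase, 1 h, 37 °C), PCR and Illumina NextSeq500 sequencing.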

ETV3L = biological target: T2, ETV3L (Homo sapiens, UniProt Q6ZN32 1-361)
T2 sequence: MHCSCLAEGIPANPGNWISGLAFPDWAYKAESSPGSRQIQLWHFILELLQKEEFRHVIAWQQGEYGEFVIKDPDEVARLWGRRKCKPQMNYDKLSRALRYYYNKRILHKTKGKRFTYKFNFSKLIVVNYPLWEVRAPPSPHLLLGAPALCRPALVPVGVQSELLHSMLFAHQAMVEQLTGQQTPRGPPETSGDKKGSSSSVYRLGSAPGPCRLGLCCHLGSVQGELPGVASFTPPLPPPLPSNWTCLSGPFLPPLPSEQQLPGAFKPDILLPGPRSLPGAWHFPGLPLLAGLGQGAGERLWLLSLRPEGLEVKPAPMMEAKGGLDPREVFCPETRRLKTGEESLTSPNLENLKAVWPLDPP
Method in brief: as §1

ETS2 = biological target: T3, ETS2 (Homo sapiens, UniProt P15036 1-469)
T3 sequence: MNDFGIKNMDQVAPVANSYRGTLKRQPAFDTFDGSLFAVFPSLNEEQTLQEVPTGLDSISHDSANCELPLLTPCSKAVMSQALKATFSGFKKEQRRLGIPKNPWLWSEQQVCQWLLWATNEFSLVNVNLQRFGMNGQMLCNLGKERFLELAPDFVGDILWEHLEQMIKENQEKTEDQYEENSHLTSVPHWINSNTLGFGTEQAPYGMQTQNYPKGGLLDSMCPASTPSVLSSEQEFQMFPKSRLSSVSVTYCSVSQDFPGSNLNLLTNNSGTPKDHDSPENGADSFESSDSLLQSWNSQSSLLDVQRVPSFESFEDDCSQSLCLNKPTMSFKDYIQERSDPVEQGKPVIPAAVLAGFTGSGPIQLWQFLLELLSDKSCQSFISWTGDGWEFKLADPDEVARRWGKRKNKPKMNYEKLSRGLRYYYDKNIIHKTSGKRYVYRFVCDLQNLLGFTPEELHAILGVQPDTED
Method in brief: as §1

SPDEF = biological target: T4, SPDEF (Homo sapiens, UniProt O95238 1-335)
T4 sequence: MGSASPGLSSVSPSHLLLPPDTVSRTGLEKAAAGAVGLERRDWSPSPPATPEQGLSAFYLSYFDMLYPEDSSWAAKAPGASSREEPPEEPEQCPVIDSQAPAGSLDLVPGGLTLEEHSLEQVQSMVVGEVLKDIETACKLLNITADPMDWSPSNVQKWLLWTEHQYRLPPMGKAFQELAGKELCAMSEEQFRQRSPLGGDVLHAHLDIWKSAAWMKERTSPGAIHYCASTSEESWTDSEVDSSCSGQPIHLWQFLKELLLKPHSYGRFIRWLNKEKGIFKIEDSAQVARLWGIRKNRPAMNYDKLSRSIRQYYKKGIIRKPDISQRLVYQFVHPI
Method in brief: as §1

ETV7 = biological target: T5, ETV7 (Homo sapiens, UniProt Q9Y603 1-341)
T5 sequence: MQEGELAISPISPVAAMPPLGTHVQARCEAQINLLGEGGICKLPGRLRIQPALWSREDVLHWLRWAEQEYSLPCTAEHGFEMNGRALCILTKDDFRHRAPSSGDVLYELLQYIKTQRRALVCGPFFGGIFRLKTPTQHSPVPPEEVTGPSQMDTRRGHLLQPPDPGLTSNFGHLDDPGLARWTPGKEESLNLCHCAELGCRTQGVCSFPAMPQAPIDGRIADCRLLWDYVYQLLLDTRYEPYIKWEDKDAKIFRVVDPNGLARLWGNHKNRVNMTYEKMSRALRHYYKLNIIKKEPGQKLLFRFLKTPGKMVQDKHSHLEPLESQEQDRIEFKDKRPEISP
Method in brief: as §1

ELF5 = biological target: T6, ELF5 (Homo sapiens, UniProt Q9UKW6-2 1-255)
T6 sequence: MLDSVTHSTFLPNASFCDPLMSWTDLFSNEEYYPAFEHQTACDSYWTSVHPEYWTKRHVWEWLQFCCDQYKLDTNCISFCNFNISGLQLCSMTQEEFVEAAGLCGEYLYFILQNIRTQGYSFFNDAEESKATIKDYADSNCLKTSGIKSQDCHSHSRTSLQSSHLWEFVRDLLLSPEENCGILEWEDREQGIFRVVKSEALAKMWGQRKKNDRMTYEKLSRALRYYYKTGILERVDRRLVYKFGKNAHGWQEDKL
Method in brief: as §1

ETV3 = biological target: T7, ETV3 (Homo sapiens, UniProt P41162-2 1-143)
T7 sequence: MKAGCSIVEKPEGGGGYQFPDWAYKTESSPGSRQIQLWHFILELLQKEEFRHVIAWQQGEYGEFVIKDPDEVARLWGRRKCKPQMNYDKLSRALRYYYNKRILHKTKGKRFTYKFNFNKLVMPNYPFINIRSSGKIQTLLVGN
Method in brief: as §1

ETV6 = ETV6 (Homo sapiens, UniProt P41212 1-452)
Method in brief: as §1

ETV6, sequence (P41212 whole entry): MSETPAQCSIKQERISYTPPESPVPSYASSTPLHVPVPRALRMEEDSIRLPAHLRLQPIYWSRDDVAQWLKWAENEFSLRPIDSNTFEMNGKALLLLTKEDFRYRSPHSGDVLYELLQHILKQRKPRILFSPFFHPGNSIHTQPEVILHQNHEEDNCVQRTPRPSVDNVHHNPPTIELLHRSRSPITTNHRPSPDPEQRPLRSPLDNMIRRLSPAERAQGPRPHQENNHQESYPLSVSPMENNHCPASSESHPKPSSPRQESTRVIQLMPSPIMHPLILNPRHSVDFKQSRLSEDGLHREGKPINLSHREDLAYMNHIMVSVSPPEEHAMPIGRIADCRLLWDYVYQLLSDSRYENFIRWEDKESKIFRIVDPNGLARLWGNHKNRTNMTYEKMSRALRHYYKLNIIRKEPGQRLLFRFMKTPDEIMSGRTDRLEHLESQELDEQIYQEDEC

Sequence | binding signal (ERF) | binding signal (ETV3L) | binding signal (ETS2) | binding signal (SPDEF) | binding signal (ETV7) | binding signal (ELF5) | binding signal (ETV3) | binding signal (ETV6)
TATTAA | 1.22 fold enrichment (6-mer frequency, TF over GST control) | 1.18 fold enrichment (6-mer frequency, TF over GST control) | 1.17 fold enrichment (6-mer frequency, TF over GST control) | 1.18 fold enrichment (6-mer frequency, TF over GST control) | 1.15 fold enrichment (6-mer frequency, TF over GST control) | 1.13 fold enrichment (6-mer frequency, TF over GST control) | 1.16 fold enrichment (6-mer frequency, TF over GST control) | 1.12 fold enrichment (6-mer frequency, TF over GST control)
GCACTA | 1.19 fold enrichment (6-mer frequency, TF over GST control) | 1.23 fold enrichment (6-mer frequency, TF over GST control) | 1.21 fold enrichment (6-mer frequency, TF over GST control) | 1.16 fold enrichment (6-mer frequency, TF over GST control) | 1.2 fold enrichment (6-mer frequency, TF over GST control) | 1.1 fold enrichment (6-mer frequency, TF over GST control) | 1.22 fold enrichment (6-mer frequency, TF over GST control) | 1.09 fold enrichment (6-mer frequency, TF over GST control)
TCACCT | 1.2 fold enrichment (6-mer frequency, TF over GST control) | 1.17 fold enrichment (6-mer frequency, TF over GST control) | 1.09 fold enrichment (6-mer frequency, TF over GST control) | 1.22 fold enrichment (6-mer frequency, TF over GST control) | 1.19 fold enrichment (6-mer frequency, TF over GST control) | 1.21 fold enrichment (6-mer frequency, TF over GST control) | 1.2 fold enrichment (6-mer frequency, TF over GST control) | 1.19 fold enrichment (6-mer frequency, TF over GST control)
CCAATA | 1.34 fold enrichment (6-mer frequency, TF over GST control) | 1.21 fold enrichment (6-mer frequency, TF over GST control) | 1.28 fold enrichment (6-mer frequency, TF over GST control) | 1.24 fold enrichment (6-mer frequency, TF over GST control) | 1.14 fold enrichment (6-mer frequency, TF over GST control) | 1.13 fold enrichment (6-mer frequency, TF over GST control) | 1.19 fold enrichment (6-mer frequency, TF over GST control) | 1.23 fold enrichment (6-mer frequency, TF over GST control)
ACTAGC | 1.19 fold enrichment (6-mer frequency, TF over GST control) | 1.16 fold enrichment (6-mer frequency, TF over GST control) | 1.16 fold enrichment (6-mer frequency, TF over GST control) | 1.15 fold enrichment (6-mer frequency, TF over GST control) | 1.16 fold enrichment (6-mer frequency, TF over GST control) | 1.13 fold enrichment (6-mer frequency, TF over GST control) | 1.15 fold enrichment (6-mer frequency, TF over GST control) | 1.2 fold enrichment (6-mer frequency, TF over GST control)
TGACCC | 1.4 fold enrichment (6-mer frequency, TF over GST control) | 1.3 fold enrichment (6-mer frequency, TF over GST control) | 1.38 fold enrichment (6-mer frequency, TF over GST control) | 1.49 fold enrichment (6-mer frequency, TF over GST control) | 1.4 fold enrichment (6-mer frequency, TF over GST control) | 1.4 fold enrichment (6-mer frequency, TF over GST control) | 1.39 fold enrichment (6-mer frequency, TF over GST control) | 1.28 fold enrichment (6-mer frequency, TF over GST control)
ACTACT | 1.33 fold enrichment (6-mer frequency, TF over GST control) | 1.37 fold enrichment (6-mer frequency, TF over GST control) | 1.25 fold enrichment (6-mer frequency, TF over GST control) | 1.15 fold enrichment (6-mer frequency, TF over GST control) | 1.35 fold enrichment (6-mer frequency, TF over GST control) | 1.34 fold enrichment (6-mer frequency, TF over GST control) | 1.13 fold enrichment (6-mer frequency, TF over GST control) | 1.27 fold enrichment (6-mer frequency, TF over GST control)
